Measurements taken from PubChem BioAssay (NCATS).
Inconclusive results are not listed. Where a call stands in place of a potency, no number is given. Calls of active or inactive are those of the source. Calls come from the whole dose curve; as a rule, active = well fitted inhibition curve with a large enough effect; inconclusive = small, poorly fitted or top-dose-only effect; inactive = no such curve, though single readings can be large or run the other way.

System: Zika virus NS2B-NS3 protease (linked construct)
Assay: Primary screen NINDS Rhodamine qHTS for Zika virus inhibitors (AID 1347160); note: nearly all actives have a fitted effect of over 55% in size
Details: purified NS2B-NS3 protease, Rhodamine110 substrate fluorescence; series mostly up to 57.1 µM
How it was run: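 In 10 mM Tris-HCl pH 8.0 containing 0.01% Tween 20, linked NS2B-NS3 protease (25 nM final) is exposed to test compounds for 15 min. Cleavage of 1.5 microM Rhodamine110 substrate is tracked by fluorescence over 15 min.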

**Q.** For `C[C@@H](NC(=O)[C@H](O)c1cc(F)cc(F)c1)C(=O)N[C@@H]1C(=O)N(C)c2ccccc2-c2ccccc21`, which Potency is on record?
**A.** Its Potency is “inactive”.

**Q.** How did the Potency turn out when `COc1cc2ncnc(Nc3cccc(I)c3)c2cc1OC` was run?
**A.** The Potency was “inactive”.

**Q.** For `O=C1NC(=O)C(c2cnc3ccccn23)=C1c1cn2c3c(cc(F)cc13)CN(C(=O)N1CCCCC1)CC2`, which Potency is on record?
**A.** The Potency was “inactive”.

**Q.** Which Potency does the source give for `CCc1ccc(-c2nc(CSCC(=O)NCCc3ccccc3)c(C)o2)cc1` here?
**A.** Its Potency is “inactive”.

**Q.** How did the Potency turn out when `C/C=C(\C)[C@@H]1C(C)=C[C@@H]2[C@H]([C@@H]1/C=C/C=C/C(=O)O)[C@@H](C)CC[C@@H]2O` was run?
**A.** The Potency was “inactive”.

**Q.** For `CC(C)C[C@@H](N)C(=O)N[C@H]1C(=O)N[C@@H](CC(N)=O)C(=O)N[C@H]2C(=O)N[C@H]3C(=O)N[C@H](C(=O)N[C@H](C(=O)O)c4cc(O)cc(O)c4-c4cc3ccc4O)[C@H](O)c3ccc(c(Cl)c3)Oc3cc2cc(c3O[C@@H]2O[C@H](CO)[C@@H](O)[C@H](O)[C@H]2O[C@H]2C[C@](C)(N)[C@H](O)[C@H](C)O2)Oc2ccc(cc2Cl)[C@H]1O`, which Potency is on record?
**A.** Its Potency is “inactive”.

**Q.** `COc1cc(OC)c2c(=O)[nH]c(-c3cc(C)c(OCCO)c(C)c3)nc2c1` was tested. Which Potency did it give?
**A.** Its Potency is “inactive”.

**Q.** How did the Potency turn out when `CCOC(=O)CCNc1cc(N2CCc3ccccc3CC2)nc(-c2cccnc2)n1` was run?
**A.** Its Potency is “inactive”.

**Q.** For `COc1ccc(CCO[C@@H]2O[C@H](CO[C@H]3OC[C@](O)(CO)[C@H]3O)[C@@H](OC(=O)/C=C/c3ccc(O)c(O)c3)[C@H](O[C@@H]3O[C@@H](C)[C@H](O)[C@@H](O)[C@H]3O)[C@H]2O)cc1OC`, which Potency is on record?
**A.** The Potency was “inactive”.

**Q.** With `C=C1C(=O)O[C@H]2C1CCC(C)=C1C(=O)C=C(C)[C@@]12O` (some centres undefined) as the compound, how does the Potency read?
**A.** The Potency was “inactive”.

**Q.** Which Potency does the source give for `COc1cc(-n2cnc3cc(-c4ccc(Cl)cc4)sc3c2=O)ccc1OCCN1CCCC1` here?
**A.** Its Potency is “inactive”.

**Q.** Which Potency does the source give for `CCC(C(C)O)n1ncn(-c2ccc(N3CCN(c4ccc(OCC5COC(Cn6cncn6)(c6ccc(F)cc6F)C5)cc4)CC3)cc2)c1=O` (centres undefined) here?
**A.** The Potency was “inactive”.

**Q.** `COc1cc2ncnc(Nc3ccc(F)c(Cl)c3)c2cc1O` was tested. Which Potency did it give?
**A.** The Potency was “inactive”.

**Q.** How did the Potency turn out when `COc1cc(N2CCC(O)CC2)ccc1Nc1nc(Nc2ccccc2S(=O)(=O)C(C)C)c2[nH]cnc2n1` was run?
**A.** The Potency was “inactive”.

**Q.** Which Potency does the source give for `CN(C)C(=O)COC(=O)c1cc(-c2ccc(C3CCNCC3)cc2)c2ccc(-c3ccc(C(F)(F)F)cc3)cc2c1` here?
**A.** Its Potency is “inactive”.

**Q.** With `COc1ccc(-c2c(C)nn3c(NCCN4CCOCC4)cc(C)nc23)cc1OC` as the compound, how does the Potency read?
**A.** Its Potency is “inactive”.

**Q.** Which Potency does the source give for `CC(C)(CNC(=O)c1cccc(-c2noc(C(F)(F)F)n2)c1)c1coc(-c2ccccc2)n1` here?
**A.** The Potency was “inactive”.

**Q.** `C=CC(=O)Nc1cc(-n2c(=O)ccc3cnc4ccc(-c5ccc(NS(C)(=O)=O)cc5)cc4c32)ccc1C` was tested. Which Potency did it give?
**A.** Its Potency is “inactive”.

**Q.** For `Cn1ccc(NC(=O)c2cc(Oc3ccc(C(=O)N4CCC4)c(F)c3)c3c(c2)OC(C)(C)C3)n1`, which Potency is on record?
**A.** Its Potency is “inactive”.

**Q.** Which Potency does the source give for `C=C1C(=O)O[C@H]2/C=C(/C)[C@@H](OC(C)=O)C/C=C(\C)C[C@@H](OC(=O)/C(=C/C)COC(=O)/C(=C/C)CO)[C@@H]12` here?
**A.** The Potency was “inactive”.

**Q.** Which Potency does the source give for `C=CC(=O)N1CCC(Oc2cc3c(Nc4ccc(Cl)c(Cl)c4F)ncnc3cc2OC)CC1` here?
**A.** The Potency was “inactive”.

**Q.** With `C=C1C(=O)OC2/C=C(/C)C3=CC(=O)C(C)(CC(OC(=O)/C(C)=C/COC(C)=O)C12)O3` (centres undefined) as the compound, how does the Potency read?
**A.** The Potency was “inactive”.

**Q.** With `O=C1C(Cc2ccc(O)cc2)N2C(=O)CCN(C(=O)NCc3ccccc3)C2CN1Cc1cccc2ccccc12` (centres undefined) as the compound, how does the Potency read?
**A.** Its Potency is “inactive”.

**Q.** With `O=C(NS(=O)(=O)c1ccc(Br)s1)c1ccc(Cl)cc1Cl` as the compound, how does the Potency read?
**A.** The Potency was “inactive”.

**Q.** Which Potency does the source give for `COc1cc(CCC2=NN=C(NC(=O)c3ccc(N4C[C@@H](C)N[C@@H](C)C4)cc3)C2)cc(OC)c1` here?
**A.** Its Potency is “inactive”.

**Q.** How did the Potency turn out when `CC(C)c1noc(C2CCN(c3ncnc(Nc4ccc(S(C)(=O)=O)cc4F)c3[N+](=O)[O-])CC2)n1` was run?
**A.** The Potency was “inactive”.

**Q.** `O=C(NCC1(c2nc(-c3ccccc3)cs2)CCOCC1)c1cccc(-c2noc(C(F)(F)F)n2)c1` was tested. Which Potency did it give?
**A.** Its Potency is “inactive”.

**Q.** With `CS/C=C/C(=O)O[C@@H]1CCC2=CC(=O)C(=C(C)C)C[C@]2(C)[C@H]1C` as the compound, how does the Potency read?
**A.** Its Potency is “inactive”.

**Q.** For `CCS(=O)c1nc(-c2cccc(OCc3ccccc3)c2)cc(C(F)(F)F)n1` (centres undefined), which Potency is on record?
**A.** Its Potency is “inactive”.

**Q.** How did the Potency turn out when `Nc1ncnc2c1nc(Cl)n2C1OC2COP(=O)(O)OC2C1O` (centres undefined) was run?
**A.** The Potency was “inactive”.

**Q.** `COC(=O)c1cc(Br)cnc1N1CCC(NC2CCCCC2)C(O)C1` (centres undefined) was tested. Which Potency did it give?
**A.** Its Potency is “inactive”.

**Q.** For `Cn1c(SCC(=O)N2CCC[C@H]2C(=O)Nc2ccccc2-c2ccccc2)nc2ccccc21`, which Potency is on record?
**A.** The Potency was “inactive”.

**Q.** How did the Potency turn out when `COC(=O)N1CCC(n2ncc3c(N4CCOCC4)nc(-c4ccc(NC(=O)NC5CC5)cc4)nc32)CC1` was run?
**A.** Its Potency is “inactive”.

**Q.** How did the Potency turn out when `Cc1nc(Nc2ccc(F)cc2)nc(N2CCc3ccccc3C2C)c1C` (centres undefined) was run?
**A.** Its Potency is “inactive”.

**Q.** For `COc1cc(C2OC(c3ccc(OC)c(OC)c3)C(C)C2C)ccc1O` (centres undefined), which Potency is on record?
**A.** The Potency was “inactive”.

**Q.** With `COC1CC(=O)C23C(=O)NC(CC(C)C)C2C(C)C(C)=CC3/C=C(\C)CCCC1O` (centres undefined) as the compound, how does the Potency read?
**A.** Its Potency is “inactive”.

**Q.** Which Potency does the source give for `CC(C)CCNC(=O)c1ccc2c(c1)nc(Nc1n[nH]c3ccc(-c4ccccc4OC(F)(F)F)cc13)n2C1CCC(O)CC1` (centres undefined) here?
**A.** Its Potency is “inactive”.

**Q.** Which Potency does the source give for `C[C@H]1CC[C@@]2(OC1)O[C@H]1CC3C4CC[C@H]5C[C@@H](O)CC[C@]5(C)C4=CC(=O)[C@]3(C)[C@H]1[C@@H]2C` (some centres undefined) here?
**A.** The Potency was “inactive”.

**Q.** How did the Potency turn out when `C=C1CC[C@H]2C(=C)CC[C@H]3C(=C)C(=O)O[C@@H]3[C@@H]12` was run?
**A.** The Potency was “inactive”.
